# Results: PubChem BioAssay (NCI)
# The panel holds about 83,000 compounds, 20% with a hit somewhere; the sample as a whole holds those more often.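 How to read the values: 0–100, growth inhibition (40 = 60% inhibited); 0, no net growth; -100 to 0, cell death (-40 = 40% of starting cells died; -100 = all dead).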 Values without a mark were called inactive. The source made the active and inactive calls. Rule for the calls: active = growth percent below 10; inactive = the rest.
# Columns and labels:
# Assay in all cases: NCI-60 one-dose screen, 48 h (100 = growth as untreated, 0 = no growth, -100 = all killed)
# Settings in all cases: 10 µM
# T-47D breast = test system: T-47D breast
# MDA-MB-435 melanoma = test system: MDA-MB-435 melanoma
# SW-620 colon = test system: SW-620 colon
# MCF7 breast = test system: MCF7 breast
# HCT-116 colon = test system: HCT-116 colon
# HCC-2998 colon = test system: HCC-2998 colon
# KM12 colon = test system: KM12 colon
Structure (SMILES),growth (T-47D breast),growth (MDA-MB-435 melanoma),growth (SW-620 colon),growth (MCF7 breast),growth (HCT-116 colon),growth (HCC-2998 colon),growth (KM12 colon)
C[n+]1c2ccccc2nc2ccccc21,1.26% (active),-40.9% (active),11.2%,-19.4% (active),-15.5% (active),50.6%,30.4%
N#Cc1cnn(C(=O)c2nn(-c3ccc(Cl)cc3)cc2O)c1N,3.29% (active),19.1%,38%,10.9%,6.75% (active),11.9%,19.1%
Cc1ccc(-n2nnnc2N)c(C)c1,112%,102%,96%,95.9%,98.7%,95%,108%
CCN(CC)c1ccc(/C=C2\SC(=O)C(Nc3nnc(-c4cccnc4SCc4ccccc4)o3)C2=O)cc1 (configuration not stated),50.3%,-24.6% (active),22.7%,14.3%,5.84% (active),4.15% (active),10.3%
COc1cc(OC)c2c(=O)c(O)c(-c3ccccc3)oc2c1,92.1%,86.9%,77.7%,70.1%,63.1%,83.9%,78.7%
Nc1ncc(-c2cnn(C3CCNCC3)c2)cc1-c1nc2ccccc2o1,-4.42% (active),-55.5% (active),-60.4% (active),11.6%,-2.99% (active),14.2%,-81.3% (active)
CC(=O)OC1C=CC(OC(C)=O)O1 (configuration not stated),88.1%,96%,82%,87.9%,84.3%,103%,101%
COC1OC(COS(=O)OC)C(O)C(O)C1OS(=O)OC (configuration not stated),110%,105%,103%,88.4%,105%,97.7%,98.5%
COc1ccc(N(C)c2ncnc3occ(C)c23)cc1,67.1%,7.12% (active),33.9%,9.66% (active),-11.9% (active),7.26% (active),-33.2% (active)
COc1ccc(C(=O)c2cc3c(OC)c(OC)c(OC)cc3[nH]2)cc1,34.9%,-0.263% (active),33.9%,20.4%,28.1%,51.3%,12.6%
COc1cc2c3c(n(C4CCNCC4)c(=O)c2cc1OC)-c1cc2c(cc1C3=O)OCO2,-51.1% (active),-44.1% (active),-73.2% (active),-53.8% (active),-60.7% (active),-95% (active),-79.6% (active)
C/C=C/CSC(C)(C)C(=O)NC,100%,106%,104%,93.8%,91.2%,101%,102%
C1CN(CC2CCC(CN3CCOCC3)O2)CCO1 (configuration not stated),81.5%,104%,92.2%,53.2%,89%,102%,105%
C[C@@H](O)[C@H]1C(=O)N2C(C(=O)O)=C(SC3CN[C@H](C(=O)N(C)C)C3)[C@H](C)[C@H]12 (some centres not stated),98.2%,101%,99.4%,101%,104%,106%,108%
CCOC(=O)C1=CSC2=NC3=C(CCC/C3=C\c3cc(OC)c(OC)c(OC)c3)C(c3cc(OC)c(OC)c(OC)c3)N12 (configuration not stated),88.9%,21%,44.9%,29.9%,19.2%,75.1%,-21.8% (active)
COc1cc(-c2nn(-c3cccc(NC(=O)CN4CCOCC4)c3)cc2-c2cccnc2)ccc1Cl,72.2%,6.77% (active),62.2%,62.4%,82.7%,112%,71.9%
